Measurements: PubChem BioAssay AID1346378 (National Center for Advancing Translational Sciences (NCATS), 2018)
Out of some 420,000 compounds screened, about 540 (0.13%) were called active. Rule as the data show it: active = activity change below about -50%; inconclusive = mostly about -30% to -49%; inactive = weaker than that. Many of the other results were omitted from the sample, so actives are more common in it than they were.

Biological target: Phosphatidylinositol 4-kinase type 2-alpha (Homo sapiens) (UniProt Q9BTU6)
Experiment: qHTS for small molecular inhibitors of PI4K2A
Details: purified PI4K2A, ADP-Glo luminescence, 1 h; at 76.9 µM, stronger effect = lower value
Source text: The phosphatidylinositol 4-phosphate (PI4P) is emerging as a key regulator of lipid transfer in ER-membrane contact sites. The four different phosphatidylinositol 4-kinase (PI4K) enzymes generate PI4P in different membrane compartments supporting distinct cellular processes many of which are crucial for the maintenance of cellular integrity but also hijacked by intracellular pathogens. The goal of this screening project is to search for small molecular inhibitors of PI4K2A based on a high throughput screening strategy.The ADP-Glo assay was used as a starting point to develop a miniaturized version for HTS applications. To implement the HTS screen, the PI4K ADP-Glotrade mark Kinase assay (Promega, V9102) was miniaturized for the 1536-well format used at NCGC.
For the robotic screening, the ADP-Glo assay using the ADP-Glotrade mark Kinase Assay kit from Promega was miniaturized and optimized on 1536-well white solid bottom plates (Greiner Bio-one). The substrate, 1.2 mM PI, prepared in the assay buffer (40mM Tris pH7.5, 20mM MgCl2, 1mM EGTA, 0.4% Triton X-100, 0.5mM DTT, 0.5mg/ml BSA) and PI4K2A enzyme, diluted also in the assay buffer to 4ug/mL, were dispensed onto the plates in equal volumes (1microl/well), pinned with 23 nL/well tested compounds or control followed by dispensation of 1microl/well 300microM ATP. The plates were incubated for one hour. Then, 2 µL/well of ADP-Glo reagent was added and incubated for 40 minutes. Next, 4microL/well of Kinase Detection Buffer was added to the plates and incubated for additional 40 minutes. All incubation steps were performed at ambient temperature. The resulting luminescence signal was measured on Viewlux plate reader (PerkinElmer). Adenosine, a partial non-specific inhibitor, was used as a positive control at 100microM final concentration to assess the assay's quality and plate-to-plate reproducibility. We also used "no enzyme" control to gauge the assay's maximal potential inhibition (IC100).

Chain of Phosphatidylinositol 4-kinase type 2-alpha (Homo sapiens) (Q9BTU6 whole entry, looked up): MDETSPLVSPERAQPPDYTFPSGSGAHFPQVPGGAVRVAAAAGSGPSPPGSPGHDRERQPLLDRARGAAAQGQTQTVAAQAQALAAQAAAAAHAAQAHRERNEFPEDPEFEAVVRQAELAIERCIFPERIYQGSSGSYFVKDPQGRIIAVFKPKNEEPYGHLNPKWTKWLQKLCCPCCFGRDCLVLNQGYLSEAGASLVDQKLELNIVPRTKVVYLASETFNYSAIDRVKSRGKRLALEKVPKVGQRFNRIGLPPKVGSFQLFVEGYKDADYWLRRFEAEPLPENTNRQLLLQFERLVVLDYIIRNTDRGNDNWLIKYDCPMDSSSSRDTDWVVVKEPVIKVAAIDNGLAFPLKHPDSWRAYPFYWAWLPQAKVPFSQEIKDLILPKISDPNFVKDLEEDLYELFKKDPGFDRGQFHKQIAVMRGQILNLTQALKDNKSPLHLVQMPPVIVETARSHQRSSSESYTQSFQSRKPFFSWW

`CC1(C)S[C@@H]2[C@H](N=CN3CCCCCC3)C(=O)N2[C@H]1C(=O)O` was tested. Which activity change, negative = inhibition did it give?
The activity change, negative = inhibition was -3.84% (inactive).

`COc1ccc(-c2nc3ccccc3o2)cc1NC(=O)c1cc([N+](=O)[O-])ccc1N1CCOCC1` was tested. Which activity change, negative = inhibition did it give?
Its activity change, negative = inhibition is -1.07% (inactive).

With `CSc1ccccc1-c1nnc(NC(=O)c2ccc3c(c2)OCCO3)o1` as the molecule, how does the activity change, negative = inhibition read?
Its activity change, negative = inhibition is 3.71% (inactive).

How did the activity change, negative = inhibition turn out when `O=C(COC(=O)c1ccccc1)c1ccc2c(c1)OCCO2` was run?
The activity change, negative = inhibition was -52.5% (active).

`Cc1ccc(Cl)cc1NC(=O)C(C)n1nnc2sc(-c3ccccc3)cc2c1=O` (stereo not given) was tested. Which activity change, negative = inhibition did it give?
Its activity change, negative = inhibition is 3.33% (inactive).

With `CCN(CCCNC(=O)c1ccc(Sc2ccc(C)cc2)c(NC(C)=O)c1)c1cccc(C)c1` as the molecule, how does the activity change, negative = inhibition read?
Its activity change, negative = inhibition is 2.25% (inactive).

How did the activity change, negative = inhibition turn out when `COc1ccc(C(=O)Nc2ccccc2C(=O)N/N=C/c2ccc(O)c(OC)c2)cc1` was run?
The activity change, negative = inhibition was -68.9% (active).

How did the activity change, negative = inhibition turn out when `COC(=O)c1nc(Cl)c(Cl)nc1N` was run?
The activity change, negative = inhibition was 2.02% (inactive).

With `O=C(Nc1c(C(=O)N2CCN(c3ccc(F)cc3)CC2)oc2ccccc12)c1ccco1` as the molecule, how does the activity change, negative = inhibition read?
The activity change, negative = inhibition was -1.83% (inactive).

For `CCN1CCN(C(=O)N[C@@H](C(=O)N[C@@H]2C(=O)N3[C@@H]2SC(C)(C)[C@H]3C(=O)O)c2ccccc2)C(=O)C1=O`, which activity change, negative = inhibition is on record?
The activity change, negative = inhibition was 2.58% (inactive).

How did the activity change, negative = inhibition turn out when `CCCCOc1ccc(C(=O)Nc2cccc(-c3nc4ccccc4o3)c2C)cc1` was run?
The activity change, negative = inhibition was -4.4% (inactive).

For `Cc1n[nH]c(=O)nc1N/N=C/c1cccs1`, which activity change, negative = inhibition is on record?
The activity change, negative = inhibition was -51.8% (active).

With `CC(C)(C)c1ccc(OCC(=O)N2CCC(c3nc4ccccc4s3)CC2)cc1` as the molecule, how does the activity change, negative = inhibition read?
Its activity change, negative = inhibition is -3.91% (inactive).

With `CN[C@@H]1[C@@H](O)[C@@H](O[C@@H]2[C@H](O)[C@H](O[C@H]3OC(CN)=CC[C@H]3N)[C@@H](N)C[C@H]2N)OCC1(C)O` (stereo not given in full) as the molecule, how does the activity change, negative = inhibition read?
The activity change, negative = inhibition was 3.62% (inactive).

How did the activity change, negative = inhibition turn out when `COc1ccc(OC)c(NC(=O)C2CCCN(S(=O)(=O)c3ccc4c(c3)CCCC(=O)N4)C2)c1` (stereo not given) was run?
Its activity change, negative = inhibition is -2.64% (inactive).

For `CCCCCn1c(=O)[nH]c2cc(C(=O)Nc3ccc(F)cc3)ccc2c1=O`, which activity change, negative = inhibition is on record?
The activity change, negative = inhibition was 3.49% (inactive).

How did the activity change, negative = inhibition turn out when `CC1CC2C3CCC4=CC(=O)C=C[C@]4(C)[C@@]3(F)[C@@H](O)C[C@]2(C)[C@@]1(O)C(=O)CO` (stereo not given in full) was run?
Its activity change, negative = inhibition is 2.22% (inactive).

`Cc1[nH][nH]c(=O)c1C(c1ccc2c(c1)OCO2)c1c(C)[nH][nH]c1=O` was tested. Which activity change, negative = inhibition did it give?
Its activity change, negative = inhibition is -66.9% (active).

`CCc1ccccc1NC(=O)c1ccc(F)c(S(=O)(=O)NC2CCCCCC2)c1` was tested. Which activity change, negative = inhibition did it give?
The activity change, negative = inhibition was 3.89% (inactive).

For `CCS(=O)(=O)N1CCc2cc(C(=O)NCc3ccc(OC)cc3)ccc21`, which activity change, negative = inhibition is on record?
Its activity change, negative = inhibition is -0.384% (inactive).

`COc1ccc(CNC(=O)c2cc3cccc(OC)c3oc2=O)cc1` was tested. Which activity change, negative = inhibition did it give?
The activity change, negative = inhibition was 3.69% (inactive).

For `CCOC(=O)c1cc2c(=O)n3ccccc3nc2n(CCCOC)c1=NC(=O)C(C)(C)Oc1ccc(Cl)cc1`, which activity change, negative = inhibition is on record?
The activity change, negative = inhibition was -2.85% (inactive).

`Cc1cccc(C)c1NC(=O)c1ccc(N)cc1` was tested. Which activity change, negative = inhibition did it give?
The activity change, negative = inhibition was 2.75% (inactive).

For `COc1cc(/C=C/C(N)=O)cc(OC)c1OC`, which activity change, negative = inhibition is on record?
The activity change, negative = inhibition was -0.706% (inactive).

Which activity change, negative = inhibition does the source give for `CCC1=Nc2cc(C(=O)NCC(C)c3ccccc3)ccc2Sc2ccc(C)cc21` (stereo not given) here?
The activity change, negative = inhibition was -0.814% (inactive).

For `COc1ccc(-c2cn3c(n2)sc2cc(C(=O)Nc4ccccc4F)ccc23)cc1`, which activity change, negative = inhibition is on record?
Its activity change, negative = inhibition is -4.68% (inactive).

How did the activity change, negative = inhibition turn out when `Cc1ccc(C(=O)COC(=O)C(Cc2c[nH]c3ccccc23)NC(=O)c2ccc(Br)cc2)cc1` (stereo not given) was run?
The activity change, negative = inhibition was 1.44% (inactive).

`CN(C)c1cc2c(Nc3ccc4c(cnn4Cc4ccccc4)c3)ncnc2cn1` was tested. Which activity change, negative = inhibition did it give?
Its activity change, negative = inhibition is -9.09% (inactive).

With `COc1cc(CNC(=O)c2cc3n(n2)CCCN(Cc2cccc(F)c2)C3=O)cc(OC)c1OC` as the molecule, how does the activity change, negative = inhibition read?
Its activity change, negative = inhibition is -0.346% (inactive).

`CCCn1c(=O)c2[nH]c(-c3ccc(OCC(=O)NCCN)cc3)nc2n(CCC)c1=O` was tested. Which activity change, negative = inhibition did it give?
The activity change, negative = inhibition was -1.34% (inactive).

Which activity change, negative = inhibition does the source give for `Nc1ncnc2c1c(I)cn2[C@@H]1C[C@H](N)[C@@H](O)[C@H]1O` here?
The activity change, negative = inhibition was -21.5% (inactive).

How did the activity change, negative = inhibition turn out when `O=C1CSC(=S)N1/N=C/c1ccc(O)c([N+](=O)[O-])c1` was run?
Its activity change, negative = inhibition is -62.1% (active).

With `CCCn1c2ccccc2c2cnn(CC(=O)N(CC)c3cc(C)ccc3C)c(=O)c21` as the molecule, how does the activity change, negative = inhibition read?
Its activity change, negative = inhibition is -0.786% (inactive).

Which activity change, negative = inhibition does the source give for `CCCCOc1ccc(C(=O)N2CC(=O)Nc3ccc(Br)cc3C2c2ccc(F)cc2)cc1` (stereo not given) here?
The activity change, negative = inhibition was 0.252% (inactive).

With `CCCOC(=O)c1c(NC(=O)c2cc3nc(-c4ccc(OC)cc4)cc(C(F)(F)F)n3n2)sc2c1CCCC2` as the molecule, how does the activity change, negative = inhibition read?
The activity change, negative = inhibition was -1.38% (inactive).

Which activity change, negative = inhibition does the source give for `Cc1ccc(C(=O)Nc2ccccc2F)cc1S(=O)(=O)N1CCOCC1` here?
The activity change, negative = inhibition was -6.24% (inactive).

Which activity change, negative = inhibition does the source give for `Cc1oc2ncnc(N3CCOCC3)c2c1C(=O)NCCc1ccccc1` here?
Its activity change, negative = inhibition is 5.54% (inactive).

How did the activity change, negative = inhibition turn out when `CCOCCCn1c(SCC(=O)Nc2ccc(CC)cc2)nc2ccccc2c1=O` was run?
Its activity change, negative = inhibition is 2.57% (inactive).

`O=C(Cn1c(=O)n(Cc2cccs2)c(=O)c2cccnc21)Nc1ccc(F)cc1` was tested. Which activity change, negative = inhibition did it give?
The activity change, negative = inhibition was -2.3% (inactive).

For `CNC(=O)c1ccc(-c2nc(CN3CCc4ccccc43)c(C)o2)cc1`, which activity change, negative = inhibition is on record?
The activity change, negative = inhibition was 2.42% (inactive).

How did the activity change, negative = inhibition turn out when `Cc1ccc(-n2ncc3c(N4CCC(C(N)=O)CC4)ncnc32)cc1` was run?
The activity change, negative = inhibition was -0.0422% (inactive).

For `O=c1ccc2c(-c3ccccc3S(=O)(=O)O)c3ccc(O)c(O)c3oc-2c1O`, which activity change, negative = inhibition is on record?
Its activity change, negative = inhibition is -68% (active).

With `Cc1nnc(C(=O)NC(C)(C)c2nc(C(=O)NCc3ccc(F)cc3)c(O)c(=O)n2C)o1` as the molecule, how does the activity change, negative = inhibition read?
The activity change, negative = inhibition was -1.36% (inactive).

How did the activity change, negative = inhibition turn out when `CC(=O)c1ccc(NC(=O)c2nc3nc(C)cc(C(F)F)n3n2)cc1` was run?
Its activity change, negative = inhibition is 0.438% (inactive).

Which activity change, negative = inhibition does the source give for `CN1CC[C@H](c2c(O)cc(O)c3c(=O)cc(-c4ccccc4Cl)oc23)[C@H](O)C1` here?
The activity change, negative = inhibition was -3.75% (inactive).
